Screening results from PubChem BioAssay.
An excerpt weighted towards active compounds, which were near 2.8% of everything screened.
IP6K1 inhibitor – Primary qHTS assay for small molecule inhibitors of Inositol hexaphosphate kinase 1 (IP6K1); Inositol hexakisphosphate kinase 1 (Homo sapiens), Q92551; IP6K1 kinase, ADP-Glo luminescence, 2 h; active compounds read low; activity change, % (series mostly up to about 58 µM); actives 0.81% (n = 140,000); AID 1645851, 2021; in the data active = activity change below about -25%; note: % is set by controls: 0 for no effect and ±100 for the full control effect
Target sequence (Q92551 whole entry, looked up): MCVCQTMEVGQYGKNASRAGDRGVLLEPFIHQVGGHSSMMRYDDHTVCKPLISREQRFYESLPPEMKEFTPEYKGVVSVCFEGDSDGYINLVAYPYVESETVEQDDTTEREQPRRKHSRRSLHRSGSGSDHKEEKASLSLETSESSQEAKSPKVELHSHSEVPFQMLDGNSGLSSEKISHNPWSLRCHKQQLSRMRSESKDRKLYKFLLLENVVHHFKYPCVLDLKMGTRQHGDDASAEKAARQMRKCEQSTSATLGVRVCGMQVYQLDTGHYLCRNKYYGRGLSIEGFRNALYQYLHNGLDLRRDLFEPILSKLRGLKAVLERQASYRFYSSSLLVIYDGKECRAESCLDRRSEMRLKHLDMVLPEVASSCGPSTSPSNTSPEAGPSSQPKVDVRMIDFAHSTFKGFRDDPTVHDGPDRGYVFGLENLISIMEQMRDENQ
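ADP-Glo luminescence measures ADP made by human IP6K1 during a 2 h RT reaction with ATP/IP6 (mix at 1.3 mM/130 uM); top library doses 57.5 and 19.1 uM final.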
KDM5B inhibitor – Primary screen for KDM5B Histone Demethylases FDH-coupled qHTS; KDM5B demethylase, FDH-coupled NADH fluorescence (FDH is formaldehyde dehydrogenase); Potency, µM (titrated, usually from 57.7 µM), hits mostly inhibitors; actives 2.6% (n = 220,000); AID 1347165, 2019; active = well fitted inhibition curve with a large enough effect; inconclusive = small, poorly fitted or top-dose-only effect; inactive = no such curve, though single readings can be large or run the other way; note: potency is the fitted concentration of half-maximal effect; 0% is about no effect; nearly all actives have a fitted effect of over 70% in size
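KDM5BΔAP (200 nM final) in 50 mM HEPES pH 7.5, 0.01% Tween-20 was preincubated 10 min at RT with compound over a concentration range. Substrate mix (H3K4me3 12.5 µM, α-KG 25 µM, Fe²⁺, ascorbate, NAD⁺, FDH) was added, and NADH fluorescence change over 30 min gave dose-response curves.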
* = called active by the depositor; i = inactive; ? = inconclusive; . = not tested or not shown.

SMILES | IP6K1 inhibitor | KDM5B inhibitor
CN1CCN(CCNC(=O)c2cc(-c3ccccc3)cn2C)CC1 | -7 | i
CN(C)C(=O)N1CCC(c2nc(CCOc3ccc(F)cc3)no2)C1 (centres undefined) | 5 | .
O[C@H]1[C@H](NCc2ccc(Cl)cc2)[C@@H](c2ccc(N3CCOCC3)nc2)C[C@H]1O | 7 | 40µM*
COc1ccc(CN2Cc3[nH]cnc3C[C@H]2c2nc(-c3ccc(F)c(Cl)c3)no2)cc1 | 6 | ?
O=C(C1CCCCC1)N1CC(N(Cc2ccccn2)C(=O)Nc2ccccc2)C1 | 12 | .
Cc1nn2c(c1-c1ccccc1N1CCCC1)N(C(=O)C1CCOCC1)CCC2 | 8 | 28µM*
CCc1noc(-c2cn(C3CCN(C(=O)c4cccc5[nH]ccc45)CC3)nn2)n1 | 44 | 32µM*
COC(=O)CNC(=O)c1cc(-c2ccccc2F)nc2c1cnn2C | 6 | .
O=C(NCC(=O)N1CCN(c2ccccn2)CC1)c1cncc(Br)c1 | 3 | ?
CCn1nccc1C(=O)N1CCC(Cc2ccc(C(=O)NCCOC)cc2)CC1 | -5 | i
CC(C)(C)CC(=O)NCC(=O)N1CCN(c2ccccn2)CC1 | 4 | 28µM*
O=C(c1cccc2[nH]ccc12)N1CCC2(CC1)N(Cc1cccc(F)c1)C(=O)CS2=O (centres undefined) | -9 | 18µM*
CC1(COc2ccc3[nH]ccc3c2)COc2ccc(C(=O)NCc3ccco3)cc2N1 (centres undefined) | -12 | ?
CCCc1noc(-c2cccn3c(CNC(=O)c4cccc(Cl)c4)nnc23)n1 | -2 | ?
CC(=O)N1CC2(Cc3ccccc3N(C(C)=O)C2)C1 | -7 | i
COc1ccc(-c2ccc(C(=O)NCc3ccccn3)cc2)nn1 | 1 | .
CN1CCN(c2ccc3ncc(Nc4ccc(Cl)c(C(F)(F)F)c4)n3n2)CC1 | -16 | 32µM*
COc1cccc(-c2ccc(C(=O)N3CCC(NC(=O)c4ccccc4C)CC3)cc2)c1 | 17 | .
COCCNC(=O)/C(C#N)=C\c1ccc(C(F)(F)F)cc1 | . | i
Cc1ccc(-n2nc(-c3c(C)nc4scc(CC(=O)NCc5ccccc5)n4c3=O)cc2C)cc1 | -5 | ?
Cc1cc(C)c(CNC(=O)c2nc(-c3ccc(CN(C)C)cc3)cc3c2ccn3C(C)C)c(=O)[nH]1 | -8 | 28µM*
CS(=O)(=O)N1CCC(C2CCN(C(=O)c3ccc4nc[nH]c4c3)C2)CC1 (centres undefined) | 11 | i
O=C(O)Cn1ccc2cc(OCC3CCN(C(=O)C4CCCC4)CC3)cnc21 | -1 | 35µM*
O=C(C1CCCN1C(=O)Nc1ccc(Cl)cc1)N1CCC(c2ccccc2)CC1 (centres undefined) | 1 | .
Cc1ccc(CNC(=O)c2cc(-c3ccncc3)nc3ccccc23)cc1 | . | i
SMILES | IP6K1 inhibitor | KDM5B inhibitor
CCN1CCC(N(Cc2ccco2)C(=O)Nc2cc(Cl)ccc2C)CC1 | . | i
O=C(NCC1CCCCC1)c1cn2cc(-c3ccccc3)sc2n1 | 0 | .
Cc1nc2cnccn2c1C(=O)NCc1ccccc1 | 18 | .
COc1ccc(Cl)cc1-c1ccc2c(c1)C(=O)N1CCN(C(=O)CC3(CC(=O)O)CCCC3)C[C@H]1C(=O)N2 | 4 | i
COc1ccc(-c2ccnc3nc(-c4ccccc4OC)nn23)cc1OC | -5 | 28µM*
Cc1cc(C(=O)N2CCCC3(C2)Nc2cccnc2NC3=NCc2ccccc2)nn1C (centres undefined) | 0 | ?
COc1ccccc1-c1ccnc(N[C@H]2CO[C@H]3[C@@H]2OC[C@@H]3NC(=O)N2CCOCC2)n1 | -3 | 25µM*
CC(C)(C)c1nc(C(=O)N2CCN(c3ncccn3)CC2)n2ccncc12 | -18 | 79µM*
Cc1ccc(Nc2ccnc(N3CCCC3C(=O)NCc3cccc(Cl)c3)n2)cc1 (centres undefined) | 5 | .
Cc1noc(-c2cccn3c(CNC(=O)c4ccc(F)c(Cl)c4)nnc23)n1 | 20 | 14µM*
Cc1ccc(CN2CCC3(CC2)CN(c2ncccn2)CC3CO)cc1C (centres undefined) | 6 | 25µM*
COCCNc1ccc2nnc(-c3ccccn3)n2n1 | 3 | ?
COc1ccc(CN2Cc3[nH]cnc3C[C@H]2c2nc(C(C)C)no2)cc1 | 30 | ?
CC(=O)N1CCCN(c2ccc3nnc(-c4ccccc4)n3n2)CC1 | 6 | .
COc1cccc(CCNC(=O)c2c(C)noc2-c2ccc3c(c2)OCO3)c1 | 4 | 14µM*
